According to the supplement of paper PMC6555819:

How the values were obtained:
Assay in all cases: PBM binding z-score (relative to random genomic background probes); higher = stronger binding; sequences stand for … in GC…GCGATTGACAGCGTAGAATGAAGG
[1] = tested on: FXR:RXRa (NR concentration 270 nM, RXRa partner concentration 90 nM)
How it was run: (§1)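 The probes on custom Agilent 4×180K protein-binding microarrays were double-stranded, with 34-nt variable regions bearing direct-repeat seeds, single-nucleotide variants, half-site ablations and random human genomic background sequences. Incubation lasted 1 h with ligand-free nuclear receptor dimers in PBS pH 7.4, 2% milk, 0.02% Triton X-100, 1 mM DTT, 0.2 mg/mL BSA and 0.4 mg/ml salmon testes DNA. Antibodies against each partner (one per run) detected bound dimers, and fluorescence scans were regression-normalized. Binding z-scores take the random background probes as reference.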

[2] = tested on: LXRa:RXRa (NR concentration 270 nM, RXRa partner concentration 90 nM)
How it was run: as §1

[3] = tested on: LXRa homodimer (NR concentration 270 nM)
How it was run: as §1

[4] = tested on: LXRb:RXRa (NR concentration 270 nM, RXRa partner concentration 90 nM)
How it was run: as §1

[5] = tested on: LXRb homodimer (NR concentration 270 nM)
How it was run: as §1

[6] = tested on: PPARa:RXRa (NR concentration 270 nM, RXRa partner concentration 90 nM)
How it was run: as §1

[7] = tested on: PPARg:RXRa (NR concentration 180 nM, RXRa partner concentration 90 nM)
How it was run: as §1

[8] = tested on: PPARg:RXRa 270nM:90nM, anti-RXR (NR concentration 270 nM, RXRa partner concentration 90 nM)
How it was run: as §1

[9] = tested on: PPARg:RXRa 30nM:10nM, anti-RXR (NR concentration 30 nM, RXRa partner concentration 10 nM)
How it was run: as §1

[10] = tested on: PPARg:RXRa 90nM:30nM, anti-RXR (NR concentration 90 nM, RXRa partner concentration 30 nM)
How it was run: as §1

[11] = tested on: PPARg:RXRa DBDmut IVT, anti-RXR (DBD mutation: RXRa K156A/R161A, NR concentration 270 nM, RXRa partner concentration 90 nM)
How it was run: as §1

[12] = tested on: PPARg:RXRa IVT, anti-PPARg (NR concentration 270 nM, RXRa partner concentration 90 nM)
How it was run: as §1

[13] = tested on: PPARg DBDmut:RXRa IVT, anti-PPARg (DBD mutation: PPARg1 K132A/R137A, NR concentration 270 nM, RXRa partner concentration 90 nM)
How it was run: as §1

[14] = tested on: PPARg DBDmut IVT, anti-PPARg (DBD mutation: PPARg1 K132A/R137A, NR concentration 270 nM)
How it was run: as §1

[15] = tested on: PPARg homodimer (NR concentration 180 nM)
How it was run: as §1

[16] = tested on: PXR:RXRa (NR concentration 270 nM, RXRa partner concentration 90 nM)
How it was run: as §1

[17] = tested on: PXR homodimer (NR concentration 270 nM)
How it was run: as §1

[18] = tested on: RARa:RXR (NR concentration 270 nM, RXRa partner concentration 90 nM)
How it was run: as §1

[19] = tested on: RARa homodimer (NR concentration 270 nM)
How it was run: as §1

[20] = tested on: RARb:RXRa (NR concentration 270 nM, RXRa partner concentration 90 nM)
How it was run: as §1

Sequence	PBM binding z-score [1]	PBM binding z-score [2]	PBM binding z-score [3]	PBM binding z-score [4]	PBM binding z-score [5]	PBM binding z-score [6]	PBM binding z-score [7]	PBM binding z-score [8]	PBM binding z-score [9]	PBM binding z-score [10]	PBM binding z-score [11]	PBM binding z-score [12]	PBM binding z-score [13]	PBM binding z-score [14]	PBM binding z-score [15]	PBM binding z-score [16]	PBM binding z-score [17]	PBM binding z-score [18]	PBM binding z-score [19]	PBM binding z-score [20]
CGTCCAAGGTCTAAGGTCAGTGAAGAGATGACGG	2.27	1.6	-0.0447	1.63	-0.547	3	3.03	4	2.41	3.52	0.385	1.44	-0.479	-0.374	2.23	2.21	0.498	3.2	0.608	3.71
ATATGTAGCTTACATCCGGGTCATTCAGGCTATG	1.18	1.36	0.618	1.73	0.372	2.39	0.959	0.733	0.448	0.268	0.48	1.48	1.08	0.976	0.783	2.42	1.38	2.54	0.0612	1.31
GTAGACAGGTGAAACGCAGGTAACTCAGGGTGGC	0.081	0.114	-0.34	-0.0403	-0.733	0.941	0.744	0.425	-0.305	0.121	1.08	0.827	-0.547	-0.798	-0.292	-0.0707	-0.535	0.264	-0.278	0.688
ATCGAAAGGTCGACGTGGTGAGTATACACCGTTT	4.21	3.3	0.0877	2.49	0.332	4.08	2.08	2.66	1.01	1.77	0.406	1.46	0.651	0.527	1.02	2.18	0.102	3.07	0.487	3.66
CATACAGGGTCAGCTATGCCAGAGTAGGGACGGC	4.14	2.68	-0.0915	1.98	0.359	4.21	3.53	2.58	0.968	1.77	0.895	2.38	0.429	0.135	0.969	2.18	-0.0786	3.05	0.191	4.03
CGTCCCAGGTCAGCAGGTCAGTGAAAGCGACGTG	3.56	2.34	0.419	1.95	-0.0332	3.49	2.6	2.88	0.0912	1.51	1.69	2.71	-0.717	-0.861	1.2	2.16	-0.206	3.19	0.0121	4.12
GCATGTAGATCAAGGTTAAGAAAGACTAAGCTAA	0.0428	0.684	-0.386	0.504	-0.805	1.47	1.33	2	0.418	1.55	1.08	0.797	-0.718	-0.329	-0.173	0.293	-0.179	0.536	-0.356	0.552
ATCGCTAGGTAACCAAGTTCAGTGAATGCCGAAC	-0.315	0.156	-0.0176	-0.126	-0.754	0.318	-0.0825	-0.186	-0.453	-0.0897	-0.05	0.465	-0.411	-0.436	-0.86	1.57	1.12	0.267	-0.716	0.753
ATTTCTAGGTAAAGATAGTTCAGTGAATGCAAAT	0.355	4.21	0.857	1.02	0.567	1.39	1.3	1.27	0.883	1.07	4.34	3.44	1.56	1.86	1.56	1.08	1.16	0.625	1.49	0.8
CTCGAAAGGTCGTGCTAAGGTGAGTATACCAAAC	5.5	4.12	0.337	3.46	0.12	5.03	3.4	4.54	1.67	3.46	0.626	2.19	0.542	0.415	2.51	3.71	0.449	5.09	0.258	4.05
ACAATTAGTTGAGACGAGGGCAACCGATAGGTTG	0.779	0.374	0.178	0.228	-0.183	0.503	0.794	0.375	0.274	0.45	-0.0279	0.475	0.916	0.299	0.566	1.37	0.711	1.13	0.878	1.14
ATCTCTAGGAAACCAAGTTCAGTGAATGCCGAAC	0.256	0.434	0.599	0.317	0.4	0.151	-0.0218	0.0648	0.0428	0.082	-0.471	0.0982	0.852	0.501	0.854	1.17	1.48	0.595	1.12	0.938
TAGCTTAGGTCAGATCGGGCCAGTATACGCTATA	2	1.41	-0.333	0.69	0.0114	1.96	0.531	0.891	0.0799	0.412	-0.166	0.996	0.561	-0.217	0.322	1.24	-0.17	1.68	-0.0696	3.54
